Bioassay records (PubChem BioAssay)
In the library only some 12% were active in any assay of this set; here they are far more common.
PLK1 PBD inh: inhibitors of human PLK1 polo-box domain binding | P53350 | Plk1 PBD binding of FITC phosphopeptide, fluorescence polarization | Potency, µM, for inactives: max response, negative = inhibition, usual class: inhibitors | 360,000 compounds, 2.8% hits; further: series mostly up to about 57 µM; on the % scale 0 is the no-effect control and ±100 the full control effect; nearly all actives have a fitted effect of over 65% in size
Target sequence (P53350 whole entry, looked up, the tested form may be a part): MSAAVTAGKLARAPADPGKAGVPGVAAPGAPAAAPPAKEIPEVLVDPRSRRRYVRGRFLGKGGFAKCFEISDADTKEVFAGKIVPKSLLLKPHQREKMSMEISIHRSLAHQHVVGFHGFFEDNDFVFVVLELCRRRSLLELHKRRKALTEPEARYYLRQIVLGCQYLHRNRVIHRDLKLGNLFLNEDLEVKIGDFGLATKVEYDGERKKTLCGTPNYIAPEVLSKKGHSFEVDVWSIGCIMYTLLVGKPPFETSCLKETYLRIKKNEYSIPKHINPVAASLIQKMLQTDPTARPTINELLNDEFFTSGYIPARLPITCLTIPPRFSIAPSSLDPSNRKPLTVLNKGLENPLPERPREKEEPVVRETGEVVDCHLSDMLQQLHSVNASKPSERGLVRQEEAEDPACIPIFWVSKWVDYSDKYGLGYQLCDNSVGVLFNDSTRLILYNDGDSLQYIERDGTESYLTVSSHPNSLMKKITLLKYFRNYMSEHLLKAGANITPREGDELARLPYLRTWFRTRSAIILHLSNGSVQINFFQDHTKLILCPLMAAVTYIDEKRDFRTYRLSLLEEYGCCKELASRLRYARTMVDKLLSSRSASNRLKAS
BAZ2B block: BAZ2B (human) inhibition. AlphaScreen BAZ2B-H3K14Ac peptide displacement. AID 504333. 360,000 compounds, 4.4% hits. Potency, µM (titrated, usually from 114 µM), for the others: at the highest dose activity change, negative = inhibition, most hits filed as inhibitors; further: on the % scale 0 is the no-effect control and ±100 the full control effect; nearly all actives have a fitted effect of over 60% in size
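Multi-concentration screen (max 110 uM) measuring displacement of acetylated histone H3 peptide from BAZ2B by AlphaScreen, using 50 nM protein, 50 nM peptide and 10 ug/mL streptavidin donor plus Ni-chelate acceptor beads.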
HP1b chromo inh: HP1-beta chromodomain-methylated histone interaction inhibition | Potency, µM (highest dose often 114 µM), for the others: at the top dose activity change, negative = inhibition, hits mostly inhibitors | AlphaScreen HP1-beta / biotin-H3K9me3 peptide binding | P83916 | 390,000 compounds, 0.56% hits | AID 540317; further: nearly all actives have a fitted effect of over 70% in size
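Compound inhibition of the preformed complex between 50 nM HP1-beta and 50 nM biotinylated H3K9me3 peptide was read by AlphaScreen. Buffer was PBS pH 7.4 with 0.01% Tween-20. Incubations ran 30 min at room temperature, with 10 ug/mL donor/acceptor beads.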
Sfp inh: Sfp phosphopantetheinyl transferase inhibition; Biochemical Sfp PPTase activity, qHTS; Q9F4F7; AID 1490; 310,000 compounds, 3.5% hits; Potency, µM, without a hit: largest response in the series, negative = inhibition, hits mostly inhibitors;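 further: the enzyme is Sfp with the accession as filed and its product quenches rhodamine fluorescence; 0% = enzyme reaction without inhibitor and -100% = no enzyme wells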
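Reaction rates are the 30-min fluorescence difference (ex 525, em 598 nm) in wells containing 15 nM Sfp, 5 uM rhodamine-CoA and 12.5 uM BHQ-2-YbbR at pH 7.6 with 10 mM MgCl2.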
G9a block: blocks human histone lysine methyltransferase G9a; Q96KQ7; G9a H3K9 monomethylation, AlphaScreen, 2 h; Potency, µM (titrated, usually from 102 µM), for inactives: top-dose activity, negative = inhibition, hits mostly inhibitors; 350,000 compounds, 8.8% hits; AID 504332; further: on the % scale 0 is the no-effect control and ±100 the full control effect; nearly all actives have a fitted effect of over 75% in size
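Step 1: enzyme (final 20 nM) with compound, 15 min RT. Step 2: substrate peptide 500 nM and SAM 20 uM, 2 h RT. Step 3: anti-H3K9me1 antibody and AlphaScreen beads, 10 min, then plate read.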
JMJD2A Tudor inh: inhibitors of human JMJD2A Tudor domain; Potency, µM (doses to about 114 µM), without a hit: at the highest dose activity change, negative = inhibition, hits mostly inhibitors; AlphaScreen JMJD2A-Tudor / H3K4me3 peptide binding; AID 504339; 390,000 compounds, 4.4% hits; further: on the % scale 0 is the no-effect control and ±100 the full control effect; nearly all actives have a fitted effect of over 50% in size
* marks the source's active call; other numbers are inactive results; ? = inconclusive; nt = no result shown; [ ] = remark or other dose. The call rests on the fitted dose curve; in most records, active means well fitted curve in the direction sought with a large enough effect; inconclusive means small, poorly fitted or top-dose-only effect, or another doubt; inactive means no such curve, though single readings can be large; an effect the other way counts as inactive or inconclusive. Potency means the concentration at half of the fitted maximal effect.

SMILES | PLK1 PBD inh | BAZ2B block | HP1b chromo inh | Sfp inh | G9a block | JMJD2A Tudor inh
CCCCOc1ccc(Nc2cc(Cl)ccc2C(=O)O)cn1 | 24µM* | 71µM* | -30% | 10% | 30%[0.501 µM] | ?
O=C(NN=C1CCCC1)c1cccc(O)c1 | -17% | -13% | 11% | -2% | -1% | -16%
COCCNC(=O)CCC1CCN(Cc2cccc(-c3ccc(C)o3)c2)CC1 | -5% | -10% | 22% | -8% | 22µM* | -23%
O=C(N/N=C/c1cccc([N+](=O)[O-])c1)c1cc[n+](CCO)cc1 | -6% | 50µM* | 21% | 8% | -37% | -23%
COC(=O)CSc1nc(N)c2c3c(sc2n1)C(c1ccccc1)SC(c1ccccc1)C3 (centres undefined) | -13% | 7% | 48% | 40µM* | ? | 7%
COC(=O)NC(/C=C/c1ccco1)[C@@]1(C(=O)OC)CCCC1=O (some centres undefined) | nt | nt | nt | -9% | nt | nt
CCOC(=O)Cn1c2[n+](c3ccccc31)CC(O)CS2 (centres undefined) | -8% | ? | 7% | -9% | ? | 45µM*
O=C(NCc1ccncc1)c1ccc(Oc2ccccc2)cc1 | 11µM* | -14% | 1% | -6% | 15% | 13µM*
CCOC(=O)NNc1ccc(C(F)(F)F)cn1 | 1% | 1% | 12% | ? | 7% | 10µM*
OC[C@@H]1CN(Cc2ccccc2)C[C@H](n2cnc3c(Nc4ccccc4)ncnc32)O1 | -12% | nt | nt | nt | nt | nt
Cc1cccc(NC(=O)CSc2nnc(CNC(=O)c3c(F)cccc3Cl)o2)c1C | nt | 2% | 47% | nt | 0%[59 µM] | 1%
O=c1[nH]cnc2cc(Cl)ccc12 | -15% | 1% | 57% | 11% | 50µM* | 8%[11.4 µM]
Cc1c(C(=O)c2ccccc2)c2ccccn2c1CCC#N | -20% | -37% | 54% | 14% | ? | -9%[11.4 µM]
O=C(c1cccc(F)c1)N1CCC(N2CCOCC2)CC1 | -7% | 50µM* | ? | 56µM* | ? | 7.9µM*
O=C(NNC(=S)NC(=O)c1cccnc1)c1ccc(F)cc1 | -29% | 14% | -1% | -18% | nt | -14%
OC(COc1ccccc1)Cn1c2ccccc2c2ccccc21 (centres undefined) | 7% | 34% | 82% | 8% | 1%[59 µM] | 15%
O=C(Nc1nc(-c2ccccn2)cs1)C12CC3CC(CC(O)(C3)C1)C2 | ? | 14µM* | ? | 40µM* | 28µM* | -5%[11.4 µM]
COc1ccc(N2C(=O)CC(Nc3cccc(C(C)=O)c3)C2=O)cc1OC (centres undefined) | -5% | 4% | 49% | 3% | 18µM* | -6%
O=C(/C=C/c1ccco1)Nc1sc2c(c1C(=O)O)CCC2 | -18% | ? | -26% | 50µM* | ? | ?
CCOC(=O)c1sc(N/N=C/c2cccc(C)c2)nc1C | -9% | 7% | 50% | -14% | 23%[2.33 µM] | 4%
Cc1cc(C(=O)NNc2ccc(Cl)cc2)no1 | -1% | -5% | 57% | -17% | nt | -5%
CC1(C(=O)O)CCCN(C(=O)c2ccc(OC(F)F)cc2)C1 (centres undefined) | 1% | nt | nt | nt | nt | nt
C=C1CC[C@H](O)C/C1=C/C=C1\CCC[C@]2(C)[C@@H]([C@H](C)/C=C/[C@H](C)C(C)C)CC[C@@H]12 | -22% | -26% | 4% | nt | 14µM* | ?
CCCNc1nc(C)c(C(C)=O)cc1C#N | -6% | 50µM* | 32% | 19% | 0% | -7%
CCOC(=O)c1ccc(NC(=O)CC2C(=O)N(c3ccc(C)cc3)C(=O)N2C2CCCC2)cc1 (centres undefined) | nt | -18% | 34% | nt | -28%[59 µM] | 0%
COc1cccc(C=C(C(C)=O)C(=O)c2ccccc2)c1 | -19% | nt | nt | nt | nt | nt
CCOc1cc(CNc2ccc(O)cc2)cc(Cl)c1OCc1ccccc1 | nt | 28µM* | 35µM* | nt | ? | 45µM*
CC1Cc2ccccc2N1CC(=O)Nc1cc(S(=O)(=O)N2CCOCC2)ccc1Cl (centres undefined) | 0% | nt | nt | nt | nt | nt
